TEAD-YAP inh: TEAD-YAP interaction inhibition | 640,000 tested, 1.4% active | inhibition, % at 9.12 µM | AID 1259422 | HEK-TIYL cells, TEAD-Gal4/YAP UAS-luciferase luminescence; in the data active = inhibition above about 32%;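 note: 0% = median of test compound wells and 100% = reference inhibitor wells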
MITF inh: inhibitors of human MITF. 650,000 tested, 0.91% active. inhibition, % at 2.6 µM. AlphaScreen MITF homodimerization, bead proximity signal. O75030. AID 1259374; in the data active = inhibition above about 50%;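 note: 0% = vehicle wells with protein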
Target sequence (O75030 whole entry, looked up): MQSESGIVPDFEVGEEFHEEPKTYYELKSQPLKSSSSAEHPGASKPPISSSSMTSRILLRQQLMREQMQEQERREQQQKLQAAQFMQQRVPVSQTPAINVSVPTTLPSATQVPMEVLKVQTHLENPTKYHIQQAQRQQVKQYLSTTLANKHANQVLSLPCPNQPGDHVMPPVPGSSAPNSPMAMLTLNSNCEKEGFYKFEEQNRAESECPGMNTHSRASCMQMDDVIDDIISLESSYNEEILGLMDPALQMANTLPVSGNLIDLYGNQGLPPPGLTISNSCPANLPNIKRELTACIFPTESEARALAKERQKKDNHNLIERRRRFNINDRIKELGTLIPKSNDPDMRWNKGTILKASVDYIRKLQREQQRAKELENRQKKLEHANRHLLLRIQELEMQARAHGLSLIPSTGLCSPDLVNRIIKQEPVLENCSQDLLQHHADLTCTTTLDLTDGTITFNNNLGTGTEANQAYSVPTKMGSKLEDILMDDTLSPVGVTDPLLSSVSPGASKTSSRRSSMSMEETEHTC
GPR151 ag: human GPR151 activation. Q8TDV0. PathHunter beta-arrestin GPR151 cells, luminescence. activation, % at 11.2 µM. 650,000 tested, 1% active. AID 1508602; in the data active = activation above about 4.9%;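 note: 0% = median of compound wells and 100% = cells with positive control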
FBW7 activator: human FBW7 E3 ligase activation, primary screen | 650,000 tested, 0.13% active | Q969H0 | AlphaScreen FBW7–phospho-cyclin E peptide binding, activator screen | normalized activity (activation), % at 26.1 µM; in the data active = normalized activity above about 1.9%;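 note: purified mutant Fbw7 with reduced substrate affinity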
Starred values were filed as active, the others as inactive. Hits are enriched below; roughly 3.5% of the tested compounds scored in any of these assays.

SMILES	TEAD-YAP inh	MITF inh	GPR151 ag	FBW7 activator
O=C(c1ccccc1)N1CCN(C(=O)c2ccncc2)CC1	5	1	0	0
CC(=O)c1c(C)[nH]c(C(=O)CSc2nnnn2-c2cccc(C)c2)c1C	33*	11	2	0
CC(=O)NC1=NC(=O)/C(=C/c2ccc(-c3ccc(Cl)cc3)o2)S1	-12	-2	0	0
CC(C)NC(=S)N/N=C/c1cccc(O)c1O	-15	90*	-1	-1
COc1ccc(/C=C2\SC(=O)N(CO)C2=O)c(OC)c1	-11	15	2	0
CCCn1cc(-c2ccc(Nc3nccc(-c4cncc(N5CCOCC5)c4)n3)cc2)cn1	47*	7	1	0
CC(C)n1cnc2c(Nc3ccc4c(c3)OCO4)nc(Nc3cnccn3)nc21	-5	-2	0	12*
O=C(CSc1n[nH]c(-c2ccccc2)n1)Nc1cccc2ccccc12	53*	-2	1	0
O=c1cnn([C@@H]2O[C@H](CO)[C@@H](O)[C@H]2O)c(=O)[nH]1	48*	-2	1	0
COc1ccc(-c2nc(N)c3ncn(-c4ccccc4)c3n2)cc1	1	-6	-1	0
Nc1ccc(Oc2cccc(Oc3ccc(N)cc3)c2)cc1	52*	6	0	0
Cc1cc(C)c(/C=C(\C#N)C(N)=O)c(C)c1	-29	-4	0	0
O=C(Nc1ccc2c(c1)CN(C(=O)C1CCOC1)CC2)c1ccc(C(F)(F)F)cc1 (stereo not drawn)	10	6	1	0
CCOC(=O)CS(=O)(=O)c1ccc(C(=O)N2CCN(c3cccc(C)c3)C(C)C2)cc1[N+](=O)[O-] (stereo not drawn)	52*	-7	0	0
CCc1cc2c(=O)c(-c3ccc4c(c3)OCCCO4)coc2cc1OC(=O)c1ccco1	44*	4	-2	1
O=C(Nc1cnn(-c2cccc(C(=O)Nc3ccc4c(c3)OCO4)c2)c1)Nc1ccccc1Cl	2	4	1	0
O=C1NC(=O)N(c2cccc(Cl)c2)C(=O)/C1=C/c1ccc([N+](=O)[O-])o1	7	75*	0	0
O=c1c2ccccc2nc2c3ccccc3c(NCCN3CCOCC3)nn12	74*	-5	1	0
CC(=O)N(C1=C(N2CCOCC2)C(=O)c2ccccc2C1=O)c1cccc(Cl)c1	13	6	-3	-1
Cc1cccc(-n2ncc3c(NC4CCCCCC4)ncnc32)c1	47*	4	1	0
O=C(O)CCN(CCC(=O)O)c1ccccc1O	0	21	1	0
Cc1ccc(NC(=O)c2c(NC(=O)c3ccc(Br)cc3)sc3c2CCCC3)c(C)c1	0	9	2	2.1*
Cc1ccc(Nc2nc(CSc3nnnn3-c3ccccc3)cs2)cc1	-2	12	1	0
COc1ccc(/C=N/NC(=O)COc2cc(C)ccc2C(C)C)cc1O	63*	1	1	0
Cc1cccc(NC(=O)CCc2csc(NC(=O)c3ccc(F)cc3)n2)c1C	40*	3	2	0
SMILES	TEAD-YAP inh	MITF inh	GPR151 ag	FBW7 activator
Cc1ccc(-c2cnc3c(Nc4ccc5[nH]ccc5c4)nccn23)cc1	3	14	1	1
COCCCN1C(=O)c2[nH]nc(-c3ccccc3O)c2C1c1cccc(O)c1 (stereo not drawn)	3	11	0	0
O=C(COc1ccc(Cl)cc1Cl)NCc1n[nH]c(=S)n1-c1ccc(F)cc1	4	-1	0	0
O=C(CSc1nc2sc3c(c2c(=O)n1Cc1ccco1)CCC3)NCC1CCCO1 (stereo not drawn)	5	2	1	0
COc1ccccc1N1CCN(Cc2cc(Cl)c(O)c3ncccc23)CC1	82*	74*	-1	0
CCOc1ccccc1NC(=O)CN1CCC(n2nnc3cc(F)ccc32)CC1	-29	8	-1	0
COc1ccccc1CC(=O)Nc1cccc(Cl)c1C	0	-2	1	0
Nc1ccccc1SC1=CS(=O)(=O)c2ccccc21	-5	6	0	0
Fc1ccc(F)c(CN2CCOCC2)c1	4	-2	0	1
CCOC(=O)COc1ccc2c(C)c(-c3ccc(OC)c(OC)c3)c(=O)oc2c1	6	-15	1	2.0*
COC(=O)c1ccc2c(c1)C1C=CCC1C(c1ccc([N+](=O)[O-])cc1)N2 (stereo not drawn)	-4	-6	0	0
CC(=O)Nc1cccc(-c2cnc3c(NCC(C)C)nccn23)c1	65*	11	-2	0
Cn1nnnc1SCc1cnc(-c2ccccc2)s1	-14	10	-1	0
CN(C)c1ccc(/C=N/Nc2ncnc3nc[nH]c23)cc1	60*	-4	-1	0
Cc1nc(SCc2ccc(CSc3n[nH]c(C)n3)cc2)n[nH]1	83*	6	-7	0
COc1ccc(NC(=O)/C(C#N)=C/c2ccccc2OC(C)C)cc1	51*	2	3	0
c1ccc(-n2cnc3c(Nc4ccc5c(c4)OCO5)nc(Nc4ccc(-n5ccnc5)cc4)nc32)cc1	43*	18	1	0
CCOC(=O)c1c(-c2ccccc2)oc2ccc(NS(=O)(=O)c3ccccc3)cc12	0	-5	0	0
Cc1ccc(-n2cc(-c3ccccc3)c3c(N4CCCCCC4)ncnc32)cc1Cl	10	5	-1	0
CCOc1ccc(Nc2ncnc3nc[nH]c23)cc1	51*	2	-2	0
COc1cc(OC)cc(C(=O)Nn2c(-c3cccc(C)c3)nc3ccccc3c2=O)c1	6	19	0	1.9*
CCNc1nc(OCCNC(=O)COc2ccc(Cl)cc2C)nc(N(C)C)n1	-12	1	-1	1
COc1ccccc1Cn1c(SCc2csc3ccc(Cl)cc23)nc2ccccc2c1=O	4	-4	1	0
Cc1ccc(OCC(O)CN(CCO)CCO)cc1 (stereo not drawn)	-2	-19	1	0
COc1cc(NC(=O)c2cnc(N3CCc4ccccc4C3)s2)cc(OC)c1OC	42*	-1	-1	0
SMILES	TEAD-YAP inh	MITF inh	GPR151 ag	FBW7 activator
CC1(Cc2ccc(Cl)s2)C(=O)Nc2ccc(-c3cccnc3)cc21 (stereo not drawn)	33*	13	3	0
O=S(=O)(Nc1cccc(-c2ccc3nncn3n2)c1)c1cccc(C(F)(F)F)c1	-8	16	-1	0
COc1ccc(CCNc2nc(-c3ccccc3)nc3c2ncn3-c2ccsc2)cc1	-2	12	1	0
COc1cc(CN2CCN(c3ccccc3OC)CC2)c([N+](=O)[O-])cc1OC	2	21	0	0
Cn1cnc(-c2ccccc2Nc2nc(Nc3ccc(N4CCOCC4)cc3)ncc2Cl)n1	33*	27	1	-1
Cc1[nH]c2ccc(-c3nnc(SCC(=O)N(C(C)C)C(C)C)o3)cc2c1C	36*	18	-1	0
Cc1ccc(C(c2nnnn2C(C)(C)C)N2CCOCC2)cc1 (stereo not drawn)	11	1	0	0
CN(C)c1ccc(/C=N/Nc2cccc3cccnc23)cc1	37*	5	-5	0

Compound activity deposited in PubChem BioAssay by The Scripps Research Institute Molecular Screening Center.
